Results on 60 compounds are retold here after PubChem BioAssay AID2221 (Broad Institute, 2009).

The structures appear in SMILES notation. The whole screen tested about 290,000 compounds, of which about 2,200 (0.76%) were called active. The sample holds actives, similar compounds and a random draw of the others, so the mix is not that of the screen. Cut-off read from the data, not from the text of the source: active = inhibition above about 30%; inconclusive = no clear call, values can overlap the other calls; inactive = below that.

The target of this assay is Protein RecA (Mycobacterium tuberculosis (strain ATCC 25618 / H37Rv)) (UniProt P9WHJ3). In words: Mtb RecA intein splicing inhibitors, primary screen, biochemical, fluorescence, HTS (AID 2221).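 Note: 0% = vehicle wells and 100% = reference inhibitor control wells.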 Conditions: cell-free RecA intein splicing, active compounds read high, concentration not given here.
Protein RecA (Mycobacterium tuberculosis (strain ATCC 25618 / H37Rv)), sequence (P9WHJ3 whole entry, looked up): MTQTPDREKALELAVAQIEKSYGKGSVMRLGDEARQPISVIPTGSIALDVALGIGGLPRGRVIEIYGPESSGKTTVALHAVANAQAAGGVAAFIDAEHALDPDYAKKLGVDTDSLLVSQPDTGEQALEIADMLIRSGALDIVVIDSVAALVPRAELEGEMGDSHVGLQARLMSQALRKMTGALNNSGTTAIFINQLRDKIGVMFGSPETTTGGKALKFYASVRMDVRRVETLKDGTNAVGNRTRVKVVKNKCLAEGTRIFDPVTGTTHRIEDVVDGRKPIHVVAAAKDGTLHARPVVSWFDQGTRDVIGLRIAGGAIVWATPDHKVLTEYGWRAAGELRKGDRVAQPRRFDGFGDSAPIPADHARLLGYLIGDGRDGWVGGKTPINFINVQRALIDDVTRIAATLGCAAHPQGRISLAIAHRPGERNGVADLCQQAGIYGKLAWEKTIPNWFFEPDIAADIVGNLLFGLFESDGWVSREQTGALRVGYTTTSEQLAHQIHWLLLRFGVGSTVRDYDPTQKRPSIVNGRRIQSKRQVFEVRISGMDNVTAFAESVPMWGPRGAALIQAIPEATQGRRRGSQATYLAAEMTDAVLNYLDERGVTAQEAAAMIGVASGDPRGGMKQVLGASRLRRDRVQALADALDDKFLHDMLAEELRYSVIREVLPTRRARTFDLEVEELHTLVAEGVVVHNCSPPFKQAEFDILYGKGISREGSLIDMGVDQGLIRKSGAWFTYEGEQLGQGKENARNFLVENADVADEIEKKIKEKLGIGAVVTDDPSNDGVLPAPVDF
Usually inhibition stands for the relative decrease from the control value, in per cent. `Cc1c(-c2ccccc2)nc(N)c(C#N)c1-c1cccs1`: the inhibition was -1.05% (inactive).

Take `Cc1nc(CNS(=O)(=O)c2cc([N+](=O)[O-])ccc2C)cs1`: the inhibition is -3.48% (inactive).

On to `COC(=O)c1nc(NC(=O)c2ccc(Cl)cc2)n[nH]1`, for which the inhibition is -2.52% (inactive).

On to `COCc1cc(C)n(CC(=O)NCC2CCCO2)c(=O)c1C#N` (stereo not given), for which the inhibition is -0.67% (inactive).

Regarding `Cc1ccc(CN2CCN(c3ncccn3)CC2)c(C)c1`, the inhibition is 0.612% (inactive).

Turning to `CCCCC(O)(CCCC)C(=O)NN(C(=O)CCl)c1ccccc1`, the inhibition is 42.8% (active).

For the compound `O=C(CCNS(=O)(=O)c1cccs1)N1CCN(c2ccc(F)cc2)CC1`, the inhibition is -0.494% (inactive).

Consider `Cc1[nH]n(C)c(=O)c1C(=O)c1c(-c2c(Cl)cccc2Cl)noc1C`, for which the inhibition is 77.1% (active).

With `COC(=O)N(NC(=O)C(O)(C(C)C)C(C)C)c1ccccc1`, the inhibition is -3.28% (inactive).

Consider `O=S(=O)(Nc1ccccn1)c1ccc(Oc2ccccc2)cc1`, for which the inhibition was -0.988% (inactive).

`Cc1ccc(CNC(=O)CCN2C(=O)[C@@H]3Cc4ccccc4CN3C2=O)cc1`: the inhibition was 58% (active).

`O=C1C=CC(=O)N1c1ccc(N2CCCCC2)cc1`: the inhibition is 3.11% (inactive).

`CC(C)(C)OC(=O)NC(Cc1ccccc1)C(=O)NC(CSC1CCCCO1)C(=O)NN` (stereo not given): the inhibition is -1.13% (inactive).

On to `CC(C(=O)c1ccc(-c2ccccc2)cc1)[n+]1cccc(Br)c1` (stereo not given), for which the inhibition was 0.227% (inactive).

As to `CCOC(=O)CSc1nnc(CNC(=O)c2cccs2)n1-c1cc(OC)ccc1OC`, the inhibition was -0.643% (inactive).

`CC(C)C(NC(=O)C1CCC(C(C)(C)C)CC1)C(=O)NCCCN1CCCCC1` (stereo not given): the inhibition is 0.406% (inactive).

In the case of `Cc1noc(C)c1C(=O)N1CCOCC1`, the inhibition was 1.19% (inactive).

Turning to `CCN(CC)c1ccc([N+](=O)[O-])c2cccnc12`, the inhibition is 14.5% (inactive).

As for `Cc1ccc(-n2nc3c(=O)n(C(C)C(=O)NCc4ccc5c(c4)OCO5)nc(C)c3c2C)cc1` (stereo not given), the inhibition was 3.2% (inactive).

Regarding `Cc1ccc(-c2nc(SCC(=O)Nc3ccccc3OC(F)F)c3c(C)c(C(=O)O)sc3n2)cc1`, the inhibition is 2.99% (inactive).

As for `O=c1oc2ccccc2c(NC2CCCCC2)c1NS(=O)(=O)c1ccc(Cl)cc1`, the inhibition is -0.796% (inactive).

In the case of `Cc1cc(C)n2nc(CNS(=O)(=O)c3c(F)c(F)c(F)c(F)c3F)nc2n1`, the inhibition was 33% (active).

As to `Cc1oc2c(c1C(=O)N1CCOCC1)C(=O)c1ccccc1C2=O`, the inhibition was 86% (active).

Take `CCSc1ncc(Cl)c(C(=O)Nc2cc(C)ccc2C)n1`: the inhibition was -2.65% (inactive).

`CC1=NNC(=O)C1CCC(=O)N/N=C\c1ccc(Cl)c(Cl)c1` (stereo not given): the inhibition is 0.906% (inactive).

`Cc1ccc(CNC(=O)COc2ccc3c(c2)CCC3)cc1`: the inhibition was 1.94% (inactive).

For `CCOC(=O)c1c(C)[nH]c2c1-c1ccccc1C(=O)C2=O`, the inhibition is 97.6% (active).

With `COc1ccccc1OCCCCCCN1CCN(C)CC1`, the inhibition is -1.55% (inactive).

Turning to `CCOC(=O)C1=C(c2ccc(OC)cc2)C(=O)c2ccccc2C1=O`, the inhibition was 83.5% (active).

Regarding `CCc1cccc2c3c([nH]c12)C(CC)(CC(=O)O)OCC3` (stereo not given), the inhibition was -3.9% (inactive).

For `O=C1C(=O)N(CC2COc3ccccc3O2)c2ccccc21` (stereo not given), the inhibition was 6.05% (inactive).

As to `CCN(CC)CC(=O)Nc1sc2c(c1C(=O)c1ccccc1C)CCC2`, the inhibition was 11.9% (inactive).

Consider `O=C(NCCCn1ccnc1)c1cc(Br)c(Br)s1`, for which the inhibition is -6.96% (inactive).

Turning to `Cc1nc2ccccn2c(=O)c1NC(=O)c1cccs1`, the inhibition is -0.75% (inactive).

In the case of `CCCCCCNS(=O)(=O)c1ccccc1Br`, the inhibition is 8.15% (inactive).

In the case of `CC(=O)Nc1cccc(NC(=O)CSc2nccn2Cc2ccc(F)cc2)c1`, the inhibition is -1.4% (inactive).

For the compound `O=[N+]([O-])c1c(NCCO)cc(Sc2nc3ccccc3s2)c2nonc12`, the inhibition was 94.4% (active).

`CC1=NNC(=O)C1Cc1c(Cl)cccc1Cl` (stereo not given): the inhibition is 90.8% (active).

As for `Cc1ccc(/C=C2\SC(=S)N(CCC(=O)Nc3ccc(O)cc3)C2=O)cc1`, the inhibition was 3.35% (inactive).

Consider `COc1cc(OC)c(S(=O)(=O)Nc2ccccc2C(=O)O)cc1S(=O)(=O)Nc1ccccc1C(=O)O`, for which the inhibition is -1.6% (inactive).

For `COc1ccc(C(CCN(Cc2ccc(OC)c(OC)c2)C(=O)CCl)c2ccccc2)cc1` (stereo not given), the inhibition is 77.7% (active).

`COc1ccc2sc(N(CCCN(C)C)C(=O)c3ccc(S(=O)(=O)N(C)C4CCCCC4)cc3)nc2c1`: the inhibition was 2.28% (inactive).

`O=C(CCCN1C(=O)/C(=C/c2cccs2)SC1=S)Nc1ccc(O)cc1`: the inhibition was 59% (active).

In the case of `CC(C)Oc1ccc(CCC(=O)NNC(=S)NCc2ccccc2)cc1`, the inhibition was 0.193% (inactive).

Turning to `Cc1nn(C(C)(C)C)c(OC(=O)CC(C)C)c1S(=O)(=O)c1ccccc1`, the inhibition was 8.28% (inactive).

Turning to `O=C1Nc2cc(C(=O)N3CCC(N4CCCCC4)CC3)ccc2S/C1=C\c1ccccc1`, the inhibition was 1.2% (inactive).

Turning to `O=C(NCCCn1ccnc1)c1cc2c(s1)CCCC2`, the inhibition is 1.03% (inactive).

On to `CCOC(=O)/C(=N\Nc1ccccc1[N+](=O)[O-])c1csc(Nc2ccccc2)n1`, for which the inhibition is -3.85% (inactive).

On to `CCOC(=O)C(CC)Sc1ncnc2c1nnn2-c1ccc(F)cc1` (stereo not given), for which the inhibition is 36.6% (active).

On to `O=C(Nc1ccc(F)cc1)C(=O)c1cn(CC(=O)N2CCOCC2)c2ccccc12`, for which the inhibition is -4.57% (inactive).

In the case of `Cc1ccc(OCc2nc3ccccc3n2C)cc1`, the inhibition is 1.88% (inactive).

Take `Cc1cc(Nc2cccc(C)c2C)n2ncnc2n1`: the inhibition is 0.489% (inactive).

Take `Cc1ccc(NC(=O)c2cnc(SCC(=O)NCC3CCCO3)n(C)c2=O)cc1` (stereo not given): the inhibition was 35.1% (active).

Turning to `O=C(CN(C(=O)CNC(=O)c1cccs1)c1cccc(F)c1)NC1CCCCC1`, the inhibition was 2.36% (inactive).

Take `COCCc1nn2c(=O)cc(COC(=O)c3cc(OC)c(OC)c(OC)c3)nc2s1`: the inhibition is 0.818% (inactive).

Consider `O=C(Oc1ccccc1C(=S)N1CCCCC1)c1cc([N+](=O)[O-])cc([N+](=O)[O-])c1`, for which the inhibition is 28.1% (inactive).

With `O=C(Nc1ccccc1)c1ccc(NC(=O)c2cccs2)cc1`, the inhibition is -3.07% (inactive).

Regarding `COc1ccc(-c2cc(C(F)(F)F)nc(NCc3cccnc3)n2)cc1`, the inhibition is -1.1% (inactive).

For `Cc1cc(C(=O)N/N=C/c2ccccc2[N+](=O)[O-])c(C)o1`, the inhibition is -1.48% (inactive).

As to `COc1ccc(-c2nnc(SCc3cccnc3)o2)cc1`, the inhibition is -3.4% (inactive).
